Source: PubChem BioAssay AID2553 (Johns Hopkins Ion Channel Center, 2010)
The campaign covered roughly 310,000 compounds. About 3,300 (1.1%) were called active.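 Rule for the calls: active = B-score under library mean minus 3 SD, initial fluorescence not abnormally high, positive integrated signal ratio; inactive = the rest.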 Only a selection was taken, and actives are over-represented in it overall.

target: Short transient receptor potential channel 6 (Mus musculus) (UniProt Q61143); assay: mouse TRPC6 channel inhibitors, primary screen, cell-based, HEK293, membrane potential dye (AID 2553); conditions: ACh-evoked depolarization, at 10 µM; stronger effect = lower value;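 for B-score: B-score derived from integrated fluorescence ratio over the kinetic read; more negative B-score means stronger inhibition of depolarization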
Sequence (Q61143 whole entry, looked up): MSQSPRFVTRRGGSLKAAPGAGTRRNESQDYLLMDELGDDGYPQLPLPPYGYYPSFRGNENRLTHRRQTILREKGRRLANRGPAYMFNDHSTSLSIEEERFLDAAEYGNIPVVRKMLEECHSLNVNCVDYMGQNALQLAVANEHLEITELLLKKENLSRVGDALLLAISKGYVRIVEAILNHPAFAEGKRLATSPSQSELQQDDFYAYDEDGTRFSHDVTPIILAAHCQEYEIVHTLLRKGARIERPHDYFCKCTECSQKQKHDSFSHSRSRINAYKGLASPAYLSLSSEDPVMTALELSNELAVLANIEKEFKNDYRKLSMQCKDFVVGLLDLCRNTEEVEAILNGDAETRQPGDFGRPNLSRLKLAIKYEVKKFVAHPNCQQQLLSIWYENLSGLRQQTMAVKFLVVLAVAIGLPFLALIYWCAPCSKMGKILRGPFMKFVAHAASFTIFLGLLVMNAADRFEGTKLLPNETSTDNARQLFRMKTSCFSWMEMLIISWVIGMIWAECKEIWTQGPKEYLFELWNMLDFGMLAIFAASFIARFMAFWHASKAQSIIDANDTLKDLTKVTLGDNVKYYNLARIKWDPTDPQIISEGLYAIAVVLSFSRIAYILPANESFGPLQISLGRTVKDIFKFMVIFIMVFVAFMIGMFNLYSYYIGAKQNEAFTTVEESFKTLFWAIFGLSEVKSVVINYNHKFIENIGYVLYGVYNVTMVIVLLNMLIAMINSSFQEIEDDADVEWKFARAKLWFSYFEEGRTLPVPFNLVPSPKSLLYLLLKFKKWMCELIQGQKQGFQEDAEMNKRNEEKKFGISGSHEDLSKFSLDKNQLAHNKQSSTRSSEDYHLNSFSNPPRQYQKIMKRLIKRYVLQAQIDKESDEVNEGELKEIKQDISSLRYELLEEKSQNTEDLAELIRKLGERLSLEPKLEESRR

SMILES	B-score
Cc1nn(Cc2ccc(C(=O)N3N=C(C(F)F)CC3(O)C(F)F)cc2)c(C)c1[N+](=O)[O-] (stereo not drawn)	-5.19 (active)
CCOC(=O)c1sc2nc(CSCC(=O)OCc3ccc(C(=O)OC)o3)[nH]c(=O)c2c1C	-12.7 (active)
Nc1c(N(CCO)C(=O)C2CCCCC2)c(=O)[nH]c(=O)n1Cc1ccccc1	inactive
Cc1cc(C)c2oc(C(=O)Nc3ccc(S(=O)(=O)Nc4nccc(C)n4)cc3)cc(=O)c2c1	inactive
COc1ccc(S(=O)(=O)NNC(=O)Nc2ccc(C)cc2)c(OC)c1	inactive
Clc1ccc(-n2nnnc2-c2cnc(-c3ccccn3)nc2-c2cccs2)cc1	-6.02 (active)
COc1ccc(C(=O)Nc2nc(-c3ccc(S(=O)(=O)N4CCOCC4)cc3)cs2)cc1	inactive
CCCOc1ccc(Cn2ccnc2)cc1[N+](=O)[O-]	inactive
Nc1nc(NCCCN2CCOCC2)nc(Nc2ccccc2)c1[N+](=O)[O-]	inactive
Cc1nc(C(=O)Nc2ccc(Cl)cc2)sc1C1(C)CC(c2ccccc2)=NO1 (stereo not drawn)	inactive
Cc1ccccc1NC(=O)Nc1ccccc1N1CCCCC1	inactive
Cc1ccc2[nH]cc(CCNC(=O)C3CCCCC3)c2c1	inactive
Cc1nc2ccc(C(=O)N3CCN(c4ccccc4)CC3)cc2s1	inactive
O=C(CCCN1C(=O)c2cccc3cccc(c23)C1=O)N1CCN(Cc2ccc3c(c2)OCO3)CC1	-6.03 (active)
CC1CCN(c2ccc([N+](=O)[O-])c(SCCO)c2)CC1	inactive
CCC(=O)c1ccc(N2CCN(C(=O)c3cc([N+](=O)[O-])ccc3F)CC2)c(F)c1	inactive
CC(=O)Nc1ccc(NC(=O)CN2CCCC(C)C2)c(Cl)c1 (stereo not drawn)	-5.66 (active)
CN1CC(c2ccccc2)C2(COc3ccccc3C2=O)C12C(=O)Nc1ccccc12 (stereo not drawn)	inactive
CC(=O)OC(COc1ccc(F)cc1)Cn1cnc2ccccc21 (stereo not drawn)	inactive
CCN1CCN(C(C(=O)NC2CCCC2)c2cc3c(cc2[N+](=O)[O-])OCO3)CC1 (stereo not drawn)	inactive
Cc1nc(-c2ccccc2)sc1C1(C)CC(c2cccnc2)=NO1 (stereo not drawn)	inactive
CN(C)c1ccc(C2Nc3ccccc3C(=O)N2NS(=O)(=O)c2ccccc2)cc1 (stereo not drawn)	inactive
Cc1ccc(C(=O)N2CC(=O)Nc3ccc(F)cc3C2c2ccc(F)cc2)cc1 (stereo not drawn)	inactive
COc1cccc(CC(=O)N2CCCC(CCC(=O)N3CCN(c4ccccn4)CC3)C2)c1 (stereo not drawn)	inactive
Cc1ccc(-c2nc(COC(=O)c3c(C)noc3C)cs2)cc1	inactive
O=[N+]([O-])c1ccccc1/C=C/CN1CCC(O)CC1	inactive
O=C(NCc1ccc(Cl)cc1)NCc1ccc(Cl)cc1	inactive

SMILES	B-score
Cc1nnc(SCC(=O)NCCOc2ccc(Cl)cc2)n1-c1ccccc1	inactive
Cc1ccc(-c2cc(C(=O)NC3CCN(Cc4ccccc4)CC3)c3ccccc3n2)cc1	inactive
Cn1cnnc1Sc1ccc(CN2CCN(C3CCCC3)C(CCO)C2)o1 (stereo not drawn)	inactive
CCS(=O)(=O)N1CCC(C(=O)N2CCN(c3ccccc3)CC2)CC1	inactive
COc1ccc(CC(=O)Nc2sc(Cc3ccccc3)c(C)c2C(N)=O)cc1	-7.08 (active)
O=S(=O)(Nc1nccs1)c1ccc2c(c1)OCCO2	inactive
CC(C)N1CCC(N2CCN(Cc3cccnc3)CC2CCO)CC1 (stereo not drawn)	inactive
NC(=O)C1=C[C@H](c2csc3ccccc23)C[C@H](OCc2ccc(CO)cc2)O1	inactive
COCC1CCN(C(=O)C2CCC(=O)N(Cc3cccc(C(F)(F)F)c3)C2)CC1 (stereo not drawn)	inactive
Cc1cc(N2CCN(S(=O)(=O)c3ccc(C)c(C)c3)CC2)c2ccccc2n1	-5.95 (active)
COc1cccc(NC(=O)Nc2nnc(N3CCCCC3C)s2)c1 (stereo not drawn)	inactive
Cc1ccccc1-n1nc(C)c2c1N=C1C(Cl)=CC(Cl)=CN1C2c1ccc(C(=O)O)cc1 (stereo not drawn)	inactive
COC(=O)c1c(NC(=O)c2ccc(S(=O)(=O)N3CCOCC3)cc2)sc2c1CCN(C(C)C)C2	-5.88 (active)
CCOC(=O)c1cn(CC(=O)Nc2ccc(C(C)C)cc2)nn1	inactive
COc1ccc(OCc2cc(C(=O)N3CCCC3)no2)c2ccccc12	inactive
C/C(=N\Nc1nc2ccccc2[nH]1)c1cccs1	-13.6 (active)
CCc1ccc(NC(=O)Cn2ncn3c(cc4ccccc43)c2=O)cc1	inactive
CC(=O)c1ccc(N2CCN(C(=O)c3ccc4nc[nH]c4c3)CC2)cc1	inactive
Cn1c(=NC(=O)c2ccco2)sc2cccc(F)c21	inactive
CCCCNc1nc2ccccc2nc1NS(=O)(=O)c1cccs1	inactive
CN(C)/C=C/C(=O)c1cnc2sccn2c1=O	inactive
Cc1ccc(C(C(=O)NCC2CCCO2)N(C(=O)c2snc(C(N)=O)c2N)c2ccc(C(C)C)cc2)o1 (stereo not drawn)	inactive
O=C(NNS(=O)(=O)c1ccc(Cl)cc1)C1CCN(Cc2ccccc2)CC1	-7.9 (active)
O=C(NC1C2CC3CC(C2)CC1C3)c1ccc(N2CCNCC2)c([N+](=O)[O-])c1 (stereo not drawn)	-6.41 (active)
CCc1ccc(NC(=O)CS(=O)CC(=O)N2CCN(c3ccccc3F)CC2)cc1 (stereo not drawn)	inactive
CCC(C)(C)N=C(NC#N)Nc1cccnc1	inactive
